Bioassay records deposited in PubChem by National Center for Advancing Translational Sciences (NCATS).
Rab9 promoter act: activators of Rab9 promoter. Huh7 Rab9 promoter-luciferase reporter, luminescence, 24 h. Potency, µM (top dose mostly 9.22 µM), for the others: at the top dose activation, negative = inhibition, most hits filed as activators. 320,000 tested, 2.8% active. AID 485297; note: % of control where 0% means no effect; nearly all actives have a fitted effect of over 60% in size
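Huh7 cells stably carrying Rab9 promoter–luciferase reporter, plated 1500 cells/well, compound added after 2 h and incubated 24 h at 37 °C; luciferase luminescence then read after 10 min with detection reagent.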
SMN2 splice up: increases expression of the SMN2 splice variant | 210,000 tested, 2.8% active | Potency, µM (titrated, usually from 46.1 µM), for inactives: at the highest dose activity change, positive = activation, actives largely listed as activators | HEK293 SMN2-luciferase splicing reporter, luminescence, 30-36 h; note: % of control where 0% means no effect; nearly all actives have a fitted effect of over 55% in size
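HEK293 cells carry an SMN2 […]–luciferase reporter in which exon 7 inclusion puts luciferase in frame. Cells were plated 10-12 h before compound addition, then incubated 30-36 h at 37C. ONE-Glo luminescence was read; sodium butyrate at 4.5 mM final served as control.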
ELG1 repair inh: blocks ELG1-dependent DNA repair in HEK293T cells | HEK293T ELG1-luciferase reporter, luminescence, 16 h; DNA damage induced by 5-fluorouridine | Potency, µM (top dose mostly 46.1 µM), inactives show at the top dose activity change, negative = inhibition, actives largely listed as inhibitors | 330,000 tested, 2.3% active | AID 504467; note: % is set by controls: 0 for no effect and ±100 for the full control effect; nearly all actives have a fitted effect of over 55% in size
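DMSO vehicle served as the neutral condition. Each well held 2,000 cells given 5-fluorouridine plus compound; after 16 hr at 37 °C/5% CO2, ONE-Glo was added and luciferase measured 30 min later.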
FLuc modulator: inhibits or activates purified firefly luciferase, miR-21 counter-screen | P08659 | purified FLuc, Km substrates, luminescence inhibition | Potency, µM (titrated, usually from 57.5 µM), for inactives: at the highest dose activity change, negative = inhibition, usual class: inhibitors | 360,000 tested, 6.9% active | AID 588342;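 note: plate controls were vehicle for no effect and reference inhibitor for full effect; nearly all actives have a fitted effect of over 55% in size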
Target sequence (P08659 whole entry, looked up): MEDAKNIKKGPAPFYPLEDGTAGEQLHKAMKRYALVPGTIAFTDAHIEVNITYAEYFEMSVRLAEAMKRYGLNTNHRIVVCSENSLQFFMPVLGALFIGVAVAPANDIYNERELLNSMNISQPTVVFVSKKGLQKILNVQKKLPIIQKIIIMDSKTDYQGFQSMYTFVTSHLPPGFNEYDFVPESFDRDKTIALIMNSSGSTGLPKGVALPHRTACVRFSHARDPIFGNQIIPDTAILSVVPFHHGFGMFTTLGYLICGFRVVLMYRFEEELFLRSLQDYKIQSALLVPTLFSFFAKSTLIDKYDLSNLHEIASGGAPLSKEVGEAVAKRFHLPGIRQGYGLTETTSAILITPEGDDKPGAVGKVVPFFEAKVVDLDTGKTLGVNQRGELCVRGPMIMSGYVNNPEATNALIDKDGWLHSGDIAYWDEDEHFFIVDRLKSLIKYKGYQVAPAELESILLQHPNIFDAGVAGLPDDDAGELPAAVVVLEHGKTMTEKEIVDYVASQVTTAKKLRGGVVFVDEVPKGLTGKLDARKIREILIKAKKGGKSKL
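Purified P. pyralis luciferase, 10 nM final, with Km-level 10 uM D-luciferin and 10 uM ATP in 50 mM Tris acetate pH 7.5, 10 mM Mg acetate, 0.01% Tween-20, 0.05% BSA; 6-point qHTS titration about 60 µM downward; luminescence read.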
NPC1 prom act: activates the NPC1 promoter | Potency, µM (series often up to 9.22 µM), inactives show at the top dose activation, hits mostly activators | 320,000 tested, 2.4% active | AID 485313 | Huh7 NPC1 promoter luciferase reporter, 24 h; note: % of control where 0% means no effect; nearly all actives have a fitted effect of over 60% in size
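Compounds in DMSO were transferred onto Huh7 NPC1-luciferase reporter cells pre-incubated 2 h; after 24 h at 37 °C, Amplite reagent was dispensed and luminescence recorded 10 min later.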
ELG1 genotoxic: genotoxicity induction in ELG1-luciferase HEK293T cells. HEK293T ELG1-luciferase reporter, luminescence, 16 h. Potency, µM (highest dose often 46 µM), without a hit: top-dose activity change, positive = activation, hits mostly activators. 330,000 tested, 1.3% active. AID 504466; note: % of control where 0% means no effect; nearly all actives have a fitted effect of over 60% in size
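HEK293T cells expressing luciferase-tagged ELG1 were exposed to compound or DMSO vehicle for 16 hr at 37 °C and 5% CO2. Luciferase activity was then measured with ONE-Glo after 30 min at room temperature.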
An asterisk follows results filed as active; ? = inconclusive; · = no result shown; [ ] = remark or other dose. This is a sample that favours compounds with a hit; in the whole collection about 9.2% have one here. Calls come from the whole dose curve; as a rule, active = well fitted curve in the direction sought with a large enough effect; inconclusive = small, poorly fitted or top-dose-only effect, or another doubt; inactive = no such curve, though single readings can be large; an effect the other way counts as inactive or inconclusive. Potency is the fitted concentration of half-maximal effect.

SMILES	Rab9 promoter act	SMN2 splice up	ELG1 repair inh	FLuc modulator	NPC1 prom act	ELG1 genotoxic
Cn1nc(C(=O)Nc2ccccc2)c2c1-c1ccccc1S(=O)(=O)C2	0%	·	-5%	2%	0%	-6%
CC(=O)Nc1ccc(N/C=C/C(=O)c2ccc(Br)cc2)cc1	?	·	?	-15%	25%	3%
Cc1ccc(-c2cc(C(F)F)n3ncc(C(=O)N4CCN(c5ccccn5)CC4)c3n2)cc1	-6%	-6%	3.7µM*	1%	-10%	-30%
CC(=O)Nc1ccc(-c2csc(NCCc3ccccc3)n2)cc1	?	·	?	?	?	1%
O=C(N/N=C\c1ccc(OC(=O)c2ccco2)cc1)c1ccc(Cl)cc1	13%	·	?	2%	7%	20%
COC(=O)c1sc(N2C(=O)c3oc4ccc(C)cc4c(=O)c3C2c2ccc(OC)cc2)nc1C (configuration not stated)	·	-5%	·	4%	·	·
CC1(c2ccc(Cl)cc2)NC(=O)CS1 (configuration not stated)	14%	-18%	-2%	-3%	0%	2%
CCN(CC)c1ccc(/C=C/C(=O)c2ccc(Br)cc2)cc1	-2%	-3%	10%	17µM*	-10%	1%
CCCSCCCNC(=O)c1ccc2c(c1)nc1n2CCCCC1	·	·	·	15µM*	·	·
C[C@H]1Cc2c(-c3ccccc3)nc3c(c2CO1)CN(C(=O)Nc1cccc(C#N)c1)CC3	·	-4%[9.22 µM]	·	·	·	·
COc1cccc(N2CCN(C(=O)CCCCCNc3nc(=S)[nH]c4ccccc34)CC2)c1	-16%	-49%	18µM*	-10%	0%	-15%
O=C(O)c1cccc(-c2noc(-c3cccc(Cl)c3)n2)c1	?	·	?	0.019µM*	0.089µM*	?
Cc1ccc(C)c(OCc2nc3ccccc3n2C)c1	·	8%	·	?	·	·
NC(=O)C1CCN(c2nc(-c3ccc4c(c3)OCCO4)cs2)CC1	2.8µM*	·	17%	4.8µM*	1.4µM*	2%
COc1cccc(-c2cc(C(F)(F)F)n3nc(C(=O)N4CCCCC4c4cccnc4)cc3n2)c1 (configuration not stated)	-10%	-49%	21µM*	15µM*	-8%	-13%
CSc1ccc(CNc2ccc(Cl)cc2)cc1	?	15%	?	15µM*	24%	27%
CCCCN(C)c1ncnc2c1cnn2-c1cccc(Cl)c1	·	·	·	2.7µM*	·	·
COc1ccc(CCNC(=O)CCc2c(C)nc3cc(-c4ccccc4OC)nn3c2C)c(OC)c1	·	-2%	·	-15%	·	·
CCOC(=O)c1cc(-c2ccc(OC)cc2F)nc2c1c(C)nn2CCC#N	0%	-24%	12µM*	2%	-5%	-2%
CCN(CC)c1ccc(/C=N/NC(=O)c2ccoc2C)c(O)c1	-7%	·	?	2.7µM*	?	16µM*
COc1ccc(CNC(=O)C2CCCN(S(=O)(=O)c3ccc4c(c3)CCCN4C(C)=O)C2)cc1 (configuration not stated)	-8%	·	-14%	0%	-7%	-4%
COc1cccc(OC)c1C(=O)NC(=S)Nc1ccc2c(c1)OCCO2	1%	-5%	?	21µM*	-4%	?
COc1cccc(-c2nc(-c3ccccc3)c(-c3ccccc3)[nH]2)c1OCC(=O)O	-2%	·	-1%	3%	-1%	-5%
C(=C\c1cc(/C=C/c2ccccc2)ncn1)/c1ccccc1	10%	-5%	?	12µM*	7%	?
O=C(CSc1nnc2ccccn12)Nc1nsc(-c2ccccc2)n1	0%	11%	-25%	15µM*	11%	-2%
